The whole screen tested about 3,200 compounds, of which about 75 (2%) showed an effect of 50% or more. This excerpt belongs to a sample that is enriched for strong results.
test system: T1, S. aureus MSSA476; design: species or system S. aureus MSSA476 (TSB) or V. cholerae SAD30 (LB); 384-well bacterial growth screen at 25 uM, OD600 relative to DMSO control; details: relative growth, OD600, TSB; 25 µM; inhibitor
T1 construct: MSSA476

SMILES | % of control remaining
CC1Cc2cc(C(=O)CCl)ccc2N1S(C)(=O)=O (centres unmarked) [10-A04, 2-chloro-1-(1-methanesulfonyl-2-methyl-2,3-dihydro-1H-indol-5-yl)ethan-1-one] | 1.875%
NC(=O)Nc1ccc(C(=O)CCl)cc1 [10-J07, [4-(2-chloroacetyl)phenyl]urea] | 55.625%
C=CC(=O)N1CCCC1c1nc(N(C)C)no1 (centres unmarked) [2-C21, 1-{2-[3-(dimethylamino)-1,2,4-oxadiazol-5-yl]pyrrolidin-1-yl}prop-2-en-1-one] | 104.439%
Cc1nn(-c2ccccc2)c(Cl)c1C=C(C#N)C(=O)NC(C)C [9-J17, 3-(5-chloro-3-methyl-1-phenyl-1H-pyrazol-4-yl)-2-cyano-N-(propan-2-yl)prop-2-enamide] | 77.9026%
C=CC(=O)Nc1cccc(-c2nc(COC)no2)c1C [1-J08, N-{3-[3-(methoxymethyl)-1,2,4-oxadiazol-5-yl]-2-methylphenyl}prop-2-enamide] | 101.626%
O=C(CCl)N1N=C(c2cccs2)CC1c1cccc(O)c1 (centres unmarked) [6-L04, 2-chloro-1-[5-(3-hydroxyphenyl)-3-(thiophen-2-yl)-4,5-dihydro-1H-pyrazol-1-yl]ethan-1-one] | 3.7561%
CC(Cl)C(=O)N(C)C1CCN(c2ccccn2)CC1 (centres unmarked) [6-J20, 2-chloro-N-methyl-N-[1-(pyridin-2-yl)piperidin-4-yl]propanamide] | 95.6098%
CC(Cl)C(=O)NC(C)c1ccns1 (stereo not drawn) [6-P12, 2-chloro-N-[1-(1,2-thiazol-5-yl)ethyl]propanamide] | 84.3415%
O=C(CCl)c1ccc(NC(=O)c2ccccc2)cc1 [10-B06, N-[4-(2-chloroacetyl)phenyl]benzamide] | 0%
O=C(CCl)NC1CCS(=O)(=O)c2ccc(F)cc21 (centres unmarked) [7-H06, 2-chloro-N-(6-fluoro-1,1-dioxo-3,4-dihydro-2H-1lambda6-benzothiopyran-4-yl)acetamide] | 94.1915%
O=C(CCl)Nc1nc(-c2ccccc2)cs1 [4-L04, 2-chloro-N-(4-phenyl-1,3-thiazol-2-yl)acetamide] | 143.306%
C=CC(=O)N1CCC(n2nc(C)nc2O)CC1 [3-P21, 1-[4-(5-hydroxy-3-methyl-1H-1,2,4-triazol-1-yl)piperidin-1-yl]prop-2-en-1-one] | 126.077%
O=C1C=CC(=O)N1c1ccccc1Sc1ccc(Cl)cc1 [10-A03, 1-{2-[(4-chlorophenyl)sulfanyl]phenyl}-2,5-dihydro-1H-pyrrole-2,5-dione] | 10.9375%
C/C(O)=C(\C#N)C(=O)Nc1ccc(-c2ccccc2Cl)cc1 [9-P22, (2Z)-N-{2'-chloro-[1,1'-biphenyl]-4-yl}-2-cyano-3-hydroxybut-2-enamide] | 50.9363%
C=CC(=O)N1CCN(Cc2cc(=O)n3ccsc3n2)CC1 [3-F22, 7-{[4-(prop-2-enoyl)piperazin-1-yl]methyl}-5H-[1,3]thiazolo[3,2-a]pyrimidin-5-one] | 101.698%
COc1ccc(C2=NN(C(=O)CCl)C(c3cccc(C)c3)C2)cc1 (centres unmarked) [4-G20, 2-chloro-1-[3-(4-methoxyphenyl)-5-(3-methylphenyl)-4,5-dihydro-1H-pyrazol-1-yl]ethan-1-one] | 10.2906%
N#CC(=Cc1cccs1)C(=O)Nc1ccc(C(=O)O)cc1 [8-A04, 4-[2-cyano-3-(thiophen-2-yl)prop-2-enamido]benzoic acid] | 109.212%
C=CC(=O)NC1CCCN(C(=O)CCC(F)(F)F)C1 (centres unmarked) [1-B03, N-[1-(4,4,4-trifluorobutanoyl)piperidin-3-yl]prop-2-enamide] | 102.681%
CCCCNC(=O)C(C#N)=Cc1c(Cl)cccc1Cl [9-J11, N-butyl-2-cyano-3-(2,6-dichlorophenyl)prop-2-enamide] | 79.4007%
CN(C(=O)CCl)C(c1ccc(Cl)cc1)C(F)(F)F (centres unmarked) [7-J16, 2-chloro-N-[1-(4-chlorophenyl)-2,2,2-trifluoroethyl]-N-methylacetamide] | 101.413%
O=C(CCl)N(Cc1ccc(F)cc1)C1CCCCC1 [4-I13, 2-chloro-N-cyclohexyl-N-[(4-fluorophenyl)methyl]acetamide] | 87.6608%
Cl.O=C(CCl)NC1CCN(Cc2cscn2)CC1 [7-H04, 2-chloro-N-{1-[(1,3-thiazol-4-yl)methyl]piperidin-4-yl}acetamide hydrochloride] | 88.2261%
C=CC(=O)NCc1nc(C2CC2)cs1 [2-A19, N-[(4-cyclopropyl-1,3-thiazol-2-yl)methyl]prop-2-enamide] | 138.207%
C=CC(=O)N1CCC(C(=O)NCc2ncnn2CC)CC1 [3-P03, N-[(1-ethyl-1H-1,2,4-triazol-5-yl)methyl]-1-(prop-2-enoyl)piperidine-4-carboxamide] | 135.829%

SMILES | % of control remaining
CC(=O)N1c2ccc(C(=O)CCl)cc2CC1C (centres unmarked) [10-I20, 1-(1-acetyl-2-methyl-2,3-dihydro-1H-indol-5-yl)-2-chloroethan-1-one] | 66.25%
O=C1C=CC(=O)N1c1ccc(F)c(Cl)c1 [10-D15, 1-(3-chloro-4-fluorophenyl)-2,5-dihydro-1H-pyrrole-2,5-dione] | 109.688%
CCN(CC)C(=O)c1cccc(NC(=O)CCl)c1 [5-I03, 3-(2-chloroacetamido)-N,N-diethylbenzamide] | 102.732%
CC(=O)NCCc1ccc(C(=O)CCl)s1 [10-P03, N-{2-[5-(2-chloroacetyl)thiophen-2-yl]ethyl}acetamide] | 143.125%
COc1ccc(-c2csc(NC(=O)CCl)n2)cc1 [4-N06, 2-chloro-N-[4-(4-methoxyphenyl)-1,3-thiazol-2-yl]acetamide] | 111.291%
O=C(CCl)c1ccc(F)c(F)c1 [10-L13, 2-chloro-1-(3,4-difluorophenyl)ethan-1-one] | 110.313%
O=C(CCl)NC(=O)c1ccc(OC(F)F)cc1 [5-J22, N-(2-chloroacetyl)-4-(difluoromethoxy)benzamide] | 106.011%
Cn1ccnc1C(=O)CCl [10-C15, 2-chloro-1-(1-methyl-1H-imidazol-2-yl)ethan-1-one] | 93.75%
Cc1cc(C(=O)CCl)c(C)n1-c1cccc(Cl)c1 [10-N18, 2-chloro-1-[1-(3-chlorophenyl)-2,5-dimethyl-1H-pyrrol-3-yl]ethan-1-one] | 100.313%
O=C(CCl)N1N=C(c2cccc(F)c2)CC1c1cccs1 (centres unmarked) [4-E22, 2-chloro-1-[3-(3-fluorophenyl)-5-(thiophen-2-yl)-4,5-dihydro-1H-pyrazol-1-yl]ethan-1-one] | 121.582%
CC(NC(=O)CCl)c1cn(-c2ccccc2)nn1 (centres unmarked) [5-O06, 2-chloro-N-[1-(1-phenyl-1H-1,2,3-triazol-4-yl)ethyl]acetamide] | 91.0747%
O=C(CCl)N1c2ccccc2Sc2ccc(Cl)cc21 [4-N07, 2-chloro-1-(2-chloro-10H-phenothiazin-10-yl)ethan-1-one] | 3.049%
N#CC(C(=O)CCl)=C1Nc2ccccc2S1 [10-J04, 4-chloro-2-(2,3-dihydro-1,3-benzothiazol-2-ylidene)-3-oxobutanenitrile] | 43.75%
O=C(CCl)N(Cc1ccc(Cl)c([N+](=O)[O-])c1)c1ccccc1 [6-H06, 2-chloro-N-[(4-chloro-3-nitrophenyl)methyl]-N-phenylacetamide] | 8.195%
CCn1ccc(CN(C)C(=O)CCl)n1 [5-K06, 2-chloro-N-[(1-ethyl-1H-pyrazol-3-yl)methyl]-N-methylacetamide] | 77.5956%
Cn1c(=O)oc2cc(C(=O)CCl)ccc21 [10-F07, 6-(2-chloroacetyl)-3-methyl-2,3-dihydro-1,3-benzoxazol-2-one] | 93.125%
Cc1cc(CN(C(=O)CCl)c2csnc2C)cs1 [5-C12, 2-chloro-N-(3-methyl-1,2-thiazol-4-yl)-N-[(5-methylthiophen-3-yl)methyl]acetamide] | 105.282%
O=C1C=CC(=O)N1CCc1ccccc1 [10-E20, 1-(2-phenylethyl)-2,5-dihydro-1H-pyrrole-2,5-dione] | 58.4375%
Cc1cccc(N(Cc2ccccc2)C(=O)CCl)c1 [6-O07, N-benzyl-2-chloro-N-(3-methylphenyl)acetamide] | 98%
CC(=O)N1CCc2cc(C(=O)C(C)Cl)ccc21 (centres unmarked) [10-L22, 1-(1-acetyl-2,3-dihydro-1H-indol-5-yl)-2-chloropropan-1-one] | 124.375%
O=C(CCl)Cc1cc(Cl)cc(Cl)c1 [10-I15, 1-chloro-3-(3,5-dichlorophenyl)propan-2-one] | 23.125%
COc1ccc(C(=O)CCl)c(OC)c1 [10-G18, 2-chloro-1-(2,4-dimethoxyphenyl)ethan-1-one] | 124.375%
Cc1cc(C(=O)CCl)c(C)n1-c1cc(Cl)cc(Cl)c1 [10-I04, 2-chloro-1-[1-(3,5-dichlorophenyl)-2,5-dimethyl-1H-pyrrol-3-yl]ethan-1-one] | 0%
